In PubChem BioAssay (NCI):
“And” between values parts separate entries of the source, which are not always exact repeats. Equal values may be shown once. Compounds without any hit were thinned out: in the full panel of roughly 83,000, 20% have a hit.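 Treatment: one concentration, 48 hours, 96-well format. Scoring: percent growth, with anything below 10 considered active.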 The source made the active and inactive calls.

Columns and labels:
Assay in all cases: NCI-60 one-dose screen, 48 h (100 = growth as untreated, 0 = no growth, -100 = all killed)
Settings in all cases: 10 µM unless noted
NCI-H23 lung = test system: NCI-H23 lung
NCI-H226 lung = test system: NCI-H226 lung
NCI-H322M lung = test system: NCI-H322M lung
HOP-62 NSCLC = test system: HOP-62 NSCLC
NCI-H460 lung = test system: NCI-H460 lung
HOP-92 NSCLC = test system: HOP-92 NSCLC
NCI-H522 lung = test system: NCI-H522 lung
A549/ATCC NSCLC = test system: A549/ATCC NSCLC
786-0 renal = test system: 786-0 renal
COLO 205 colon = test system: COLO 205 colon

Row | SMILES | growth (NCI-H23 lung) | growth (NCI-H226 lung) | growth (NCI-H322M lung) | growth (HOP-62 NSCLC) | growth (NCI-H460 lung) | growth (HOP-92 NSCLC) | growth (NCI-H522 lung) | growth (A549/ATCC NSCLC) | growth (786-0 renal) | growth (COLO 205 colon)
1 | O=S(=O)(NCCCNc1nccc(-c2[nH]c(-c3ccccc3)nc2-c2ccc(F)c(O)c2)n1)c1cccc2ccccc12 | 64.9% (inactive) | 68% (inactive) | 98.2% (inactive) | 76.8% (inactive) | 35.5% (inactive) | 32.6% (inactive) | 64% (inactive) | 52.4% (inactive) | 59.8% (inactive) | 111% (inactive)
2 | COc1ccc(-c2cnc(NC(=O)CCCCCCNC(=O)C(O)(O)C(F)(F)F)s2)cc1 | -9.04% (active) | 5.81% (active) | 8.73% (active) | 1.79% (active) | 0.915% (active) | -25.4% (active) | -41.4% (active) | -12.5% (active) | 14.9% (inactive) | -70.8% (active)
3 | C/C=C/CC(C)C(O)[C@H](NC(=O)[C@@H]1CCCN1C(=O)[C@](C)(CC)NC(=O)CCCCCCCCC)C(=O)N[C@@](C)(CC)C(=O)N[C@@H](CCC(N)=O)C(=O)N[C@H](CCC(N)=O)C(=O)NC(C)(C)C(=O)NC(C)(C)C(=O)N[C@@H](CCC(N)=O)C(=O)N[C@H](CC(C)C)C(=O)N[C@H](CO)CC(C)C (stereo not given in full) | 68.4% (inactive) and -71.3% (active) | 49% (inactive) and -24.9% (active) | 69.8% (inactive) and -15.9% (active) | 56.3% (inactive) and -78.5% (active) | 63.6% (inactive) and -72.2% (active) | 75.3% (inactive) and -53.5% (active) | 14.7% (inactive) and -74.4% (active) | 76% (inactive) and 9.75% (active) | 47.7% (inactive) and -80.3% (active) | 48.7% (inactive) and -50.7% (active)
4 | CC(=C(c1ccc(OCCCN(C)C)cc1)c1ccc(OCCCN(C)C)cc1)c1ccc(Cl)cc1 | 84.8% (inactive) | 95.5% (inactive) | 95.1% (inactive) | 99.5% (inactive) | 99.6% (inactive) | 77.9% (inactive) | 94.1% (inactive) | 79.8% (inactive) | 87.4% (inactive) | 96.6% (inactive)
5 | O=C1C(SCc2ccccc2)=C(Cl)CN1c1ccc(Cl)cc1 | 80.5% (inactive) | 99% (inactive) | 98.2% (inactive) | 109% (inactive) | 106% (inactive) | 104% (inactive) | -59.6% (active) | 101% (inactive) | 103% (inactive) | 119% (inactive)
6 | CC1=C(C)C(=O)C(Nc2ccc3c(c2)OCO3)=C(Br)C1=O | 90% (inactive) | 93% (inactive) | 96.5% (inactive) | 92.9% (inactive) | 100% (inactive) | -22.9% (active) | 96.5% (inactive) | 102% (inactive) | 103% (inactive) | 122% (inactive)
7 | O=C(N/N=C/c1cc2ccccc2nc1Cl)c1cc(-c2nc3ccccc3[nH]2)nc2ccccc12 | 96.2% (inactive) | 100% (inactive) | 99.9% (inactive) | 97.9% (inactive) | 104% (inactive) | 72.4% (inactive) | 83.6% (inactive) | 95.1% (inactive) | 85.3% (inactive) | 98.3% (inactive)
8 | N#Cc1nc(-c2ccc(Cl)cc2)oc1N1CCC(S(=O)(=O)N2CCOCC2)CC1 | 96.5% (inactive) | 94.6% (inactive) | 92.2% (inactive) | 94.6% (inactive) | 103% (inactive) | 100% (inactive) | 87.2% (inactive) | 99.9% (inactive) | 93.5% (inactive) | 116% (inactive)
9 | NC1CC2(CCN(c3cnc(C(=O)Nc4cc(F)cc5cccnc45)cn3)CC2)C1 | 88.6% (inactive) | 93.2% (inactive) | 87.4% (inactive) | 96% (inactive) | 83.8% (inactive) | 79.7% (inactive) | 93.3% (inactive) | 63.2% (inactive) | 71.8% (inactive) | 49.9% (inactive)
10 | O=C(CCCCCCNC(=O)C(O)(O)C(F)(F)F)Nc1ccc(Br)cc1 | 10.9% (inactive) | 37.2% (inactive) | 27.1% (inactive) | -9.13% (active) | 12.5% (inactive) | -5.9% (active) | -36.6% (active) | 7.9% (active) | 25.4% (inactive) | -60.8% (active)
11 | C#C[C@]1(O)CC[C@H]2[C@@H]3CC=C4c5sc(Nc6cccc(F)c6)nc5CC[C@]4(C)[C@H]3CC[C@@]21C | 27.8% (inactive) | 43.6% (inactive) | 53.7% (inactive) | 33.4% (inactive) | 24.3% (inactive) | 61.3% (inactive) | 31.7% (inactive) | 32.6% (inactive) | 2.62% (active) | -9.5% (active)
12 | COc1ccc(/C=N/NC(=O)CSc2nc(-c3cnccn3)cc(-c3cccs3)c2C#N)cc1OC | 66.6% (inactive) | 47% (inactive) | 91.9% (inactive) | 77.1% (inactive) | 56.2% (inactive) | 37.8% (inactive) | 76.5% (inactive) | 74.8% (inactive) | 53.1% (inactive) | 107% (inactive)
13 | Cc1csc(/N=C(N)/N=C(\N)c2cccc(C#N)c2)n1 | 84.5% (inactive) | 86.5% (inactive) | 96.6% (inactive) | 64.6% (inactive) | 64.8% (inactive) | 27% (inactive) | 79.6% (inactive) | 71.9% (inactive) | 87.8% (inactive) | 76.1% (inactive)
